Assay results: PubChem BioAssay (NCI)
The panel holds about 83,000 compounds, 20% with a hit somewhere; the sample as a whole holds those more often.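 In brief: 96-well plates, 48 h treatment, single concentration, percent growth endpoint.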 Calls of active or inactive are those of the source. The calls were made as follows: active = growth percent below 10; inactive = the rest.

Experiments:
Experiment in all cases: NCI-60 one-dose screen, 48 h (100 = growth as untreated, 0 = no growth, -100 = all killed)
Details in all cases: 10 µM unless noted
MOLT-4 leukemia = test system: MOLT-4 leukemia
SR leukemia = test system: SR leukemia
RPMI-8226 leukemia = test system: RPMI-8226 leukemia
OVCAR-8 ovarian = test system: OVCAR-8 ovarian
OVCAR-5 ovarian = test system: OVCAR-5 ovarian
OVCAR-4 ovarian = test system: OVCAR-4 ovarian
SK-OV-3 ovarian = test system: SK-OV-3 ovarian
IGROV1 ovarian = test system: IGROV1 ovarian
OVCAR-3 ovarian = test system: OVCAR-3 ovarian
HS 578T breast = test system: HS 578T breast
NCI/ADR-RES ovarian = test system: NCI/ADR-RES ovarian
T-47D breast = test system: T-47D breast
BT-549 breast = test system: BT-549 breast
MDA-MB-435 melanoma = test system: MDA-MB-435 melanoma
SW-620 colon = test system: SW-620 colon
MCF7 breast = test system: MCF7 breast
HCT-116 colon = test system: HCT-116 colon
KM12 colon = test system: KM12 colon
HCC-2998 colon = test system: HCC-2998 colon

Measured: growth

Cc1ccc(Nc2nc3c(s2)C2=CC[C@@H]4[C@H](CC[C@]5(C)C(=O)CC[C@@H]45)[C@@]2(C)CC3)cc1
active: RPMI-8226 leukemia -15.8% | SW-620 colon 0.485% | HCT-116 colon -25.4%
inactive: MOLT-4 leukemia 12.3% | SR leukemia 12.9% | OVCAR-8 ovarian 58.4% | OVCAR-5 ovarian 72.4% | OVCAR-4 ovarian 44.8% | SK-OV-3 ovarian 36.6% | IGROV1 ovarian 65% | OVCAR-3 ovarian 16.7% | HS 578T breast 28.1% | NCI/ADR-RES ovarian 57.2% | T-47D breast 43.8% | BT-549 breast 24.7% | MDA-MB-435 melanoma 44.3% | MCF7 breast 13.9% | KM12 colon 34.7%

COc1ccc(/C=C\c2cc(OC)c(OC)c(OC)c2)c(NS(=O)(=O)c2ccc(Cl)cc2)c1O
inactive: MOLT-4 leukemia 10.1% | OVCAR-5 ovarian 49.2% | OVCAR-4 ovarian 33.1% | SK-OV-3 ovarian 21.9% | IGROV1 ovarian 30.1% | HS 578T breast 10.9% | T-47D breast 84.7% | BT-549 breast 58.2% | SW-620 colon 27% | MCF7 breast 12.7%
active: SR leukemia 7.33% | RPMI-8226 leukemia 7.02% | OVCAR-8 ovarian 2.97% | OVCAR-3 ovarian -31.1% | NCI/ADR-RES ovarian -7.04% | MDA-MB-435 melanoma -48% | HCT-116 colon 6.81% | KM12 colon 1.25%

O=C(CC1(O)C(=O)N(Cc2ccccc2)c2ccc(F)cc21)c1ccc(C(=O)NCC2CCC3(CC2)OOC2(CCCCC2)OO3)cc1 (stereo unspecified)
inactive: SK-OV-3 ovarian 41.1%
active: MOLT-4 leukemia -48.9% | SR leukemia -44.8% | RPMI-8226 leukemia -29.7% | OVCAR-8 ovarian -30.5% | OVCAR-5 ovarian 4.61% | OVCAR-4 ovarian -32.4% | IGROV1 ovarian -38.1% | OVCAR-3 ovarian -76.9% | HS 578T breast -9.82% | NCI/ADR-RES ovarian -48.6% | T-47D breast -53.9% | BT-549 breast -19.7% | MDA-MB-435 melanoma -80.7% | SW-620 colon -62.3% | MCF7 breast 7.64% | HCT-116 colon 4.47% | KM12 colon -68.1%

O=C1C2C(C(=O)[N]1[Hg][c]1cccs1)C1(Cl)C(Cl)=C(Cl)C2(Cl)C1(Cl)Cl (stereo unspecified)
active: MOLT-4 leukemia 3.08% | SR leukemia 1.72% | RPMI-8226 leukemia -11.4% | IGROV1 ovarian 0.499% | OVCAR-3 ovarian -91.1% | T-47D breast -78.5% | BT-549 breast -1.18% | MDA-MB-435 melanoma 7.41% | SW-620 colon -40.4% | MCF7 breast -13.1% | HCT-116 colon -31.9%
inactive: OVCAR-8 ovarian 11.9% | OVCAR-5 ovarian 13.7% | OVCAR-4 ovarian 37.3% | SK-OV-3 ovarian 102% | HS 578T breast 42% | NCI/ADR-RES ovarian 21% | HCC-2998 colon 49.7% | KM12 colon 87.3%

CCC(O)(CN)c1ccccc1 (stereo unspecified)
inactive: MOLT-4 leukemia 105% | SR leukemia 100% | RPMI-8226 leukemia 102% | OVCAR-8 ovarian 97% | OVCAR-5 ovarian 105% | OVCAR-4 ovarian 111% | SK-OV-3 ovarian 98.4% | IGROV1 ovarian 97.9% | OVCAR-3 ovarian 114% | HS 578T breast 102% | NCI/ADR-RES ovarian 105% | T-47D breast 99.6% | BT-549 breast 104% | MDA-MB-435 melanoma 105% | SW-620 colon 100% | MCF7 breast 102% | HCT-116 colon 99.8% | HCC-2998 colon 106% | KM12 colon 103%

CCOc1ccccc1C(=O)OCC(Cl)(Cl)Cl
inactive: MOLT-4 leukemia 105% | SR leukemia 93.9% | RPMI-8226 leukemia 107% | OVCAR-8 ovarian 102% | OVCAR-5 ovarian 109% | OVCAR-4 ovarian 111% | SK-OV-3 ovarian 106% | IGROV1 ovarian 106% | OVCAR-3 ovarian 109% | HS 578T breast 97.9% | NCI/ADR-RES ovarian 108% | T-47D breast 90.6% | BT-549 breast 106% | MDA-MB-435 melanoma 107% | SW-620 colon 110% | MCF7 breast 99.4% | HCT-116 colon 105% | KM12 colon 101%

COc1ccc(C2=N[C@@H](Cc3ccccc3)C(=O)Nc3ccsc32)cc1
active: SR leukemia 8.97% | OVCAR-3 ovarian 3.83% | MDA-MB-435 melanoma -15.7%
inactive: MOLT-4 leukemia 35.7% | RPMI-8226 leukemia 41.7% | OVCAR-8 ovarian 70.4% | OVCAR-5 ovarian 84.1% | OVCAR-4 ovarian 69.9% | SK-OV-3 ovarian 67.4% | IGROV1 ovarian 66% | HS 578T breast 65.4% | NCI/ADR-RES ovarian 28.4% | T-47D breast 61.1% | BT-549 breast 51.7% | SW-620 colon 37.6% | MCF7 breast 24.1% | HCT-116 colon 27.5% | KM12 colon 39.1%

O=C(CCCCCCC(=O)Nc1ccc(N(CCCl)CCCl)cc1)NO
inactive: MOLT-4 leukemia 19.5% | SR leukemia 12.2% | RPMI-8226 leukemia 49.1% | OVCAR-8 ovarian 19.3% | OVCAR-5 ovarian 53.7% | OVCAR-4 ovarian 44.9% | SK-OV-3 ovarian 26.3% | IGROV1 ovarian 59.2% | OVCAR-3 ovarian 41.7% | HS 578T breast 71.7% | NCI/ADR-RES ovarian 64.6% | BT-549 breast 58.9% | MDA-MB-435 melanoma 45.1% | SW-620 colon 33.2% | HCT-116 colon 36.1% | HCC-2998 colon 52.1% | KM12 colon 63%
active: T-47D breast -8.98% | MCF7 breast 9.37%

O=[N+]([O-])/C=C\c1ccc(Cl)c(Cl)c1
active: SR leukemia 7.87% | RPMI-8226 leukemia -2.51% | BT-549 breast 4.99% | MDA-MB-435 melanoma -26.3% | SW-620 colon -6.79% | MCF7 breast -32.4% | HCT-116 colon -52.8%
inactive: MOLT-4 leukemia 37.1% | OVCAR-8 ovarian 66.1% | OVCAR-5 ovarian 106% | OVCAR-4 ovarian 84.4% | SK-OV-3 ovarian 96.4% | IGROV1 ovarian 92.7% | OVCAR-3 ovarian 44.6% | HS 578T breast 17% | NCI/ADR-RES ovarian 101% | T-47D breast 38.3% | HCC-2998 colon 64.1% | KM12 colon 43.6%

C[C@@H]1C[C@@]2(C)[C@@H](CC[C@@H]3[C@@H]2CC[C@]2(C)C(=O)CC[C@@H]32)CC1=O
inactive: MOLT-4 leukemia 66.2% | SR leukemia 108% | RPMI-8226 leukemia 137% | OVCAR-8 ovarian 62.6% | OVCAR-5 ovarian 93.6% | OVCAR-4 ovarian 103% | SK-OV-3 ovarian 120% | IGROV1 ovarian 76.7% | OVCAR-3 ovarian 112% | HS 578T breast 81.2% | NCI/ADR-RES ovarian 102% | T-47D breast 98.9% | BT-549 breast 112% | MDA-MB-435 melanoma 90% | SW-620 colon 99.7% | MCF7 breast 99.9% | HCT-116 colon 69.3% | HCC-2998 colon 109% | KM12 colon 115%

COC1CC2c3ccccc3C1C(C)=[N+]2C (stereo unspecified)
inactive: MOLT-4 leukemia 101% | SR leukemia 105% | RPMI-8226 leukemia 75.3% | OVCAR-8 ovarian 96.6% | OVCAR-5 ovarian 93.8% | OVCAR-4 ovarian 83.7% | SK-OV-3 ovarian 105% | IGROV1 ovarian 92.5% | OVCAR-3 ovarian 102% | HS 578T breast 105% | NCI/ADR-RES ovarian 78.7% | T-47D breast 107% | BT-549 breast 87.4% | MDA-MB-435 melanoma 100% | SW-620 colon 104% | MCF7 breast 97.3% | HCT-116 colon 103% | KM12 colon 104%

C[C@]12CCc3nc(Nc4ccccc4F)sc3C1=CC[C@@H]1[C@@H]2CC[C@]2(C)C(=O)CC[C@@H]12
active: SW-620 colon -12.6% | HCT-116 colon -22.4%
inactive: MOLT-4 leukemia 14.2% | SR leukemia 11.4% | RPMI-8226 leukemia 15% | OVCAR-8 ovarian 70.8% | OVCAR-5 ovarian 76.5% | OVCAR-4 ovarian 73.9% | SK-OV-3 ovarian 72.6% | IGROV1 ovarian 61.8% | OVCAR-3 ovarian 29.2% | HS 578T breast 67.8% | NCI/ADR-RES ovarian 73.9% | T-47D breast 37.5% | BT-549 breast 66.2% | MDA-MB-435 melanoma 52.5% | MCF7 breast 12.5% | HCC-2998 colon 80.1% | KM12 colon 42.5%

Clc1cccc(NCOOC2(OOCNc3cccc(Cl)c3)CCCCC2)c1
inactive: MOLT-4 leukemia 72.4% | RPMI-8226 leukemia 53.1% | OVCAR-8 ovarian 30.3% | OVCAR-5 ovarian 82.5% | OVCAR-4 ovarian 107% | SK-OV-3 ovarian 94.7% | OVCAR-3 ovarian 79.7% | HS 578T breast 98.4% | NCI/ADR-RES ovarian 36.8% | T-47D breast 62% | BT-549 breast 78% | MDA-MB-435 melanoma 78.7% | SW-620 colon 98.8% | MCF7 breast 65.3% | HCT-116 colon 61.2% | HCC-2998 colon 95.4% | KM12 colon 51.4%
active: SR leukemia -41.4% | IGROV1 ovarian -33.2%
